Hit rate of the full screen: of about 310,000 compounds, about 2,200 (0.71%) showed an effect of 50% or more. Effects have a minus sign here. This excerpt belongs to a sample that is enriched for strong results.

In this experiment the target is human ether-à-go-go-related gene (hERG) potassium channel (human, UniProt Q12809). Kind of experiment: primary screen, population patch clamp on CHO cells stably expressing hERG; higher = less effect of the substance.
human ether-à-go-go-related gene (hERG) potassium channel, sequence (Q12809 whole entry, looked up): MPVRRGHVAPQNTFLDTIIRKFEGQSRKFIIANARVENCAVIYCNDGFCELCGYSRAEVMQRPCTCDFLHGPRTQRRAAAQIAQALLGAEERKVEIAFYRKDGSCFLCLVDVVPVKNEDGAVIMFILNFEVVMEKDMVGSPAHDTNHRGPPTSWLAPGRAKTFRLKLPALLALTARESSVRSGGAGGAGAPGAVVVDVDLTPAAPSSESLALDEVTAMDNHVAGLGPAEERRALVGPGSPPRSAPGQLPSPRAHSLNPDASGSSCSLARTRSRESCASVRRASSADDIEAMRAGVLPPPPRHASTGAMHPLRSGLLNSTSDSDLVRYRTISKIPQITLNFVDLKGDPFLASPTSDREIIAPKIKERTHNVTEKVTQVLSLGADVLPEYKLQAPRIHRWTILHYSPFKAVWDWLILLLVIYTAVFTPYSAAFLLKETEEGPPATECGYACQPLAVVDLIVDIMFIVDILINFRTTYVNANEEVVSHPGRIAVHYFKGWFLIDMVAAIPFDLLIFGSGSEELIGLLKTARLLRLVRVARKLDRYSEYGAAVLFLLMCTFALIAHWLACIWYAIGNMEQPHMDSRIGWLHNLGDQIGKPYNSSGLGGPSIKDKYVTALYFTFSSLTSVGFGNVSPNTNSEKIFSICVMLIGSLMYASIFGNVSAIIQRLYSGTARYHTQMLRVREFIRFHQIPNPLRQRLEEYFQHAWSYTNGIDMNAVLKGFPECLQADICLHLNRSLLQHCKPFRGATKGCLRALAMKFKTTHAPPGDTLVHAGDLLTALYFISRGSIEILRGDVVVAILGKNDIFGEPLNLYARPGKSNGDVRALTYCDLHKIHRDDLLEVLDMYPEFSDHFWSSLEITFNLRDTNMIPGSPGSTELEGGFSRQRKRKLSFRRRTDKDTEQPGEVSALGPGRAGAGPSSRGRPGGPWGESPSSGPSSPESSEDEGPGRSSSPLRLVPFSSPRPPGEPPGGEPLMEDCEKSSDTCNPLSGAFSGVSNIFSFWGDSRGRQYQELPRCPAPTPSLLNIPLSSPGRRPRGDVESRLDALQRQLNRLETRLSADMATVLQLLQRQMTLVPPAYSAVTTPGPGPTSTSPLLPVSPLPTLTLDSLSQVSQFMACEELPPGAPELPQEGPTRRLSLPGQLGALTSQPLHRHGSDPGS
With `O=C1CC(Nc2ccc(N3CCOCC3)cc2)C(=O)N1c1ccccc1F` (stereo not shown), the “hERG current change (%, negative = inhibition) at 1uM” value is given as 3.19%.
Next, `COc1ccc(NC(=O)CN2CCC(C)CC2)cc1`: -0.0667%; `COc1ccc(CCNC(=O)c2[nH]c(C)c(C(C)=O)c2C)cc1`: 10.9%; `CCCCCCn1c(SCCN2CCOCC2)nc2c1c(=O)[nH]c(=O)n2C`: -64.1%.
Next, `COc1c2c(cc3oc(=O)c4c5ccc(O)cc5oc4c13)OC(C)(C)CC2`: 17.1%; `C/C=C/c1ccc(OCCCCNCc2ccco2)c(OC)c1.O=C(O)C(=O)O`: -62.6%.
Next, `O=S(=O)(c1ccccc1Cl)N1CCC(Cc2ccccc2)CC1`: 13.5%.
Take `Cc1cccn2c(=O)c3cc(S(=O)(=O)c4ccc(Br)cc4)c(=N)n(C4CCCCC4)c3nc12`: the “hERG current change (%, negative = inhibition) at 1uM” value is listed as 26%.
Next, `O=C(Nc1cccc(C(=O)O)c1)/C(=C\c1ccc2c(c1)OCO2)NC(=O)c1ccccc1`: 3.01%; `COc1cc2c(cc1OC)[C@H](Cc1ccc(O)cc1)NCC2`: 10.8%.
To `CCOC(=O)C1(Cc2ccccc2)CCN(Cc2cccc(OC)c2O)CC1` belongs -31%; to `Clc1cccc(OCCCCN2CCCCC2)c1`, -4.66%.
With `CCOC(=O)C1(Cc2cccc(OC)c2)CCN(Cc2cnc(N)nc2)CC1`, the “hERG current change (%, negative = inhibition) at 1uM” value is on record as 5.79%.
To `OCC1(Cc2ccc(F)cc2F)CCCN(CCCc2ccccc2)C1` (stereo not shown) belongs -56.1%; to `Cc1ccccc1OCC(=O)Nc1ccccc1C(=O)NC1CC1`, 8.41%.
Next, `CC(C)C(NC(=O)C1CCCCC1)C(=O)N1CCN(c2ccc(F)cc2)CC1` (stereo not shown): -32.1%; `COC(=O)[C@]1(C)N[C@H](c2ccc(-c3ccccc3)cc2)[C@@H]2C(=O)N(C)C(=O)[C@@H]21.O=C(O)C(F)(F)F`: 15.8%.
To `COc1ccc(C(=O)N/N=C/c2ccc(OC)c(CN3CCCc4ccccc43)c2)cc1` belongs -6.65%.
For the molecule `CCOC(=O)C1(CC2CCCCO2)CCN(Cc2c(C)cc(C)cc2-n2cccn2)CC1` (stereo not shown), the “hERG current change (%, negative = inhibition) at 1uM” value is reported as -84.1%.
Turning to `COc1ccc(C(=O)N2CCCN(C)CC2)cc1S(=O)(=O)N1CCCc2ccccc21`, the “hERG current change (%, negative = inhibition) at 1uM” value is on record as 1.09%.
Next, `COc1ccc(S(N)(=O)=O)cc1C(=O)NCCCN1CCN(c2ccccc2OC)CC1.CS(=O)(=O)O`: 4.07%; `CC[n+]1c(/C=C/c2ccc(OC)c(OC)c2)ccc2ccccc21.[I-]`: 13.8%; `CCOC(=O)N1CCC(NC(=O)c2cc(C(=O)Nc3ccc(OC)c(OC)c3)ccc2CO)CC1`: 4.41%.
Next, `Cc1cc(N2CCC(C(=O)NCC3CC3)CC2)nc(-c2ccccc2)n1`: -53%.
To `COc1ccc(-c2cc(C)no2)cc1S(=O)(=O)N(C)c1ccc(C)c(C)c1` belongs 9.2%.
For the molecule `COC(=O)COc1cc(C)cc2oc(=O)c3c(c12)CCCC3`, the “hERG current change (%, negative = inhibition) at 1uM” value stood at -4.18%.
Next, `CN(C)CCCN(C(=O)c1ccc2c(c1)OCCO2)c1nc2ccc(Cl)cc2s1.Cl`: -3.81%.
Next, `COc1cccc(CNc2ccc([N+](=O)[O-])cc2C)c1`: 10.7%.
To `COc1ccc(C(=O)N2CCN(c3cccc(Cl)c3)CC2)cc1S(=O)(=O)NC1CC1` belongs -79.6%; to `CN(C(=O)CSc1nnc(CNC(=O)c2ccccc2)o1)c1ccccc1`, 1.84%; to `CCN1/C(=C2\C(=O)N(c3ccccc3)N=C2C)C=Cc2cc(C)ccc21`, -1.41%.
For the molecule `CCN(CC(=O)NCc1cccs1)C(=O)COc1cccc(C(F)(F)F)c1`, the “hERG current change (%, negative = inhibition) at 1uM” value was -7.5%.
Next, `O=C1/C(=C/c2cccc(Cl)c2)CSc2sccc21`: 16%.
To `COc1cccc(CCN2CCC(CNS(=O)(=O)c3cc(-c4cc(C)no4)ccc3C)CC2)c1` belongs -20.1%; to `CCC1CCCN1Cn1cnc2c([nH]c3ccccc32)c1=O` (stereo not shown), -45.7%.
Next, `Cl.c1coc(CNc2nc(N3CCCCC3)nc3ccccc23)c1`: -80.8%; `Cc1ccccc1C(=O)c1cccn1CC(=O)NCCCN1CCc2ccccc2C1`: -70%.
Turning to `O=C(NCC(=O)N1CC=C(c2ccccc2)CC1)c1ccco1`, the “hERG current change (%, negative = inhibition) at 1uM” value was -50.9%.
For `OCCC1CN(Cc2cccc3nccnc23)CCN1Cc1ccc(F)c(F)c1` (stereo not shown), the “hERG current change (%, negative = inhibition) at 1uM” value is reported as -11.8%.
To `Nc1nc(CN2CCN(Cc3ccc4c(c3)OCO4)CC2)nc(Nc2ccccc2)n1` belongs -77.4%; to `COc1ccc2c(c1)Sc1ccccc1N2CCN(C)C.O=C(O)C(=O)O`, 2.44%.
Next, `O=C1C=C(N2CCCCC2)C2(CCCCC2)O1`: 10.8%; `CCOc1ccc(-c2cc(C(=O)O)c3ccccc3n2)cc1`: 7.66%; `O=C1CC(N2CCN(C3CCc4ccccc4C3)CC2)C(=O)N1c1ccccc1` (stereo not shown): -42.7%.
With `COc1ccc(C(=O)C2CCCN(C3Cc4ccccc4C3)C2)c(OC)c1` (stereo not shown), the “hERG current change (%, negative = inhibition) at 1uM” value is given as -68.2%.
Next, `COc1ccc(C(=O)N2CCN(CCNC(=O)C(=O)Nc3ccc(Br)cc3)CC2)cc1`: -25.2%.

For the origin of these results see PMC4336329 (PLoS ONE, 2015).
